Assay results as given in PubChem BioAssay (NCATS).
Records with an inconclusive call do not appear. Active and inactive are the calls of the source. The call rests on the fitted dose curve; in most records, active means well fitted inhibition curve with a large enough effect; inconclusive means small, poorly fitted or top-dose-only effect; inactive means flat fitted curve, though single readings scatter. Where a SMILES comes first, the peptide text is derived from it. Bridges are numbered along the chain shown (N, C = ends). [ ]: non-standard residue; d: D form. hArg = N=C(N)NCCCC[C@H](N)C(=O)O; Mpa = O=C(O)CCS

Assays:
Test in all cases: qHTS profiling for inhibitors of Plasmodium falciparum proliferation (AID 504749); further: nearly all actives have a fitted effect of over 60% in size
Details in all cases: P. falciparum in erythrocytes, SYBR Green DNA, 72 h; series mostly up to 28.7 µM
C2A = test system: C2A
How it was run: (§1)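 SYBR Green fluorescence (ex 485 nm, em 535 nm) reports parasite DNA after 72 h compound exposure of infected red cells at 0.3% parasitemia, 2.5% hematocrit; signal normalized to 0.29 uM artemisinin and vehicle wells.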

CP185 = test system: CP185
How it was run: as §1

CP191 = test system: CP191
How it was run: as §1

CP192 = test system: CP192
How it was run: as §1

CP194 = test system: CP194
How it was run: as §1

CP201 = test system: CP201
How it was run: as §1

CP203 = test system: CP203
How it was run: as §1

CP211 = test system: CP211
How it was run: as §1

CP215 = test system: CP215
How it was run: as §1

CP217 = test system: CP217
How it was run: as §1

Measured: Potency

NNC(=O)CP(=O)(c1ccccc1)c1ccccc1
inactive: C2A | CP185 | CP191 | CP192 | CP194 | CP201 | CP203 | CP211 | CP215 | CP217

O=C(/C=C/c1ccccc1)OCc1ccccc1
inactive: C2A | CP185 | CP191 | CP192 | CP194 | CP201 | CP203 | CP211 | CP215 | CP217

NC(=O)[C@@H]1CSSCCC(=O)N[C@@H](CCCCN=C(N)N)C(=O)NCC(=O)N[C@@H](CC(=O)O)C(=O)N[C@@H](Cc2c[nH]c3ccccc23)C(=O)N2CCC[C@H]2C(=O)N1 ([Mpa][hArg]GDWPC-NH2; disulfide 1-7)
inactive: C2A | CP185 | CP191 | CP192 | CP194 | CP201 | CP203 | CP211 | CP215 | CP217

COc1ccc(Cc2cnc(N)nc2N)cc1OC
inactive: C2A | CP185 | CP191 | CP192 | CP194 | CP201 | CP203 | CP211 | CP215 | CP217

Cc1cccc(C)c1NC(=O)CC12CCCN1CCC2
inactive: C2A | CP185 | CP191 | CP192 | CP194 | CP201 | CP203 | CP211 | CP215 | CP217

O=C(NCN1CCOCC1)c1cnccn1
inactive: C2A | CP185 | CP191 | CP192 | CP194 | CP201 | CP203 | CP211 | CP215 | CP217

CC(C)c1cc2c(cc1S(=O)(=O)O)[C@@]1(C)CCC[C@@](C)(C(=O)O)[C@@H]1CC2
inactive: C2A | CP185 | CP191 | CP192 | CP194 | CP201 | CP203 | CP211 | CP215 | CP217

Nc1ccncc1N
inactive: C2A | CP185 | CP191 | CP192 | CP194 | CP201 | CP203 | CP211 | CP215 | CP217

NCc1ccc(S(N)(=O)=O)cc1
inactive: C2A | CP185 | CP191 | CP192 | CP194 | CP201 | CP203 | CP211 | CP215 | CP217

CCCCCCCC(=O)OCC(COC(=O)CCCCCCC)OC(=O)CCCCCCC
inactive: C2A | CP185 | CP191 | CP192 | CP194 | CP201 | CP203 | CP211 | CP215 | CP217

CC(C)=CCC/C(C)=C/CO
inactive: C2A | CP185 | CP191 | CP192 | CP194 | CP201 | CP203 | CP211 | CP215 | CP217

Cc1cc(NC(=O)C2=C(O)c3ccccc3S(=O)(=O)N2C)no1
inactive: C2A | CP185 | CP191 | CP192 | CP194 | CP201 | CP203 | CP211 | CP215 | CP217

C=CCNC(N)=S
inactive: C2A | CP185 | CP191 | CP192 | CP194 | CP201 | CP203 | CP211 | CP215 | CP217

Cc1ccccc1N=Nc1ccc(N=Nc2c(O)ccc3ccccc23)c(C)c1
inactive: C2A | CP185 | CP191 | CP192 | CP194 | CP201 | CP203 | CP211 | CP215 | CP217

CCCCOC(=O)c1ccc(N)cc1
inactive: C2A | CP185 | CP191 | CP192 | CP194 | CP201 | CP203 | CP211 | CP215 | CP217

CC(CSC(=O)c1ccccc1)C(=O)N1C[C@@H](Sc2ccccc2)C[C@H]1C(=O)O (stereo not given in full)
inactive: C2A | CP185 | CP191 | CP192 | CP194 | CP201 | CP203 | CP211 | CP215 | CP217

O=C(O)c1ccc[n+]([O-])c1
inactive: C2A | CP185 | CP191 | CP192 | CP194 | CP201 | CP203 | CP211 | CP215 | CP217

O=C(O)CNC(=O)c1ccccc1I
inactive: C2A | CP185 | CP191 | CP192 | CP194 | CP201 | CP203 | CP211 | CP215 | CP217

NS(=O)(=O)c1ccc(NC(=O)CCC(=O)O)cc1
inactive: C2A | CP185 | CP191 | CP192 | CP194 | CP201 | CP203 | CP211 | CP215 | CP217

CN1CCCN=C1COC(=O)C(O)(c1ccccc1)C1CCCCC1 (stereo not given)
inactive: C2A | CP185 | CP191 | CP192 | CP194 | CP201 | CP203 | CP211 | CP215 | CP217

CC1CCN(CCCC(=O)c2ccc(F)cc2)CC1
inactive: C2A | CP185 | CP191 | CP192 | CP194 | CP201 | CP203 | CP211 | CP215 | CP217

O=C(c1ccccc1)C(O)c1ccccc1 (stereo not given)
inactive: C2A | CP185 | CP191 | CP192 | CP194 | CP201 | CP203 | CP211 | CP215 | CP217

O=C(O)CCCc1ccccc1
inactive: C2A | CP185 | CP191 | CP192 | CP194 | CP201 | CP203 | CP211 | CP215 | CP217

OC[C@@H](O)[C@@H](O)[C@H](O)[C@H](O)CO
inactive: C2A | CP185 | CP191 | CP192 | CP194 | CP201 | CP203 | CP211 | CP215 | CP217

O=C(NCCCN1CCOCC1)c1ccc(Cl)cc1
inactive: C2A | CP185 | CP191 | CP192 | CP194 | CP201 | CP203 | CP211 | CP215 | CP217

CCCCC1(COC(=O)CCC(=O)O)C(=O)N(c2ccccc2)N(c2ccccc2)C1=O
inactive: C2A | CP185 | CP191 | CP192 | CP194 | CP201 | CP203 | CP211 | CP215 | CP217

COc1ccccc1OC(=O)Oc1ccccc1OC
inactive: C2A | CP185 | CP191 | CP192 | CP194 | CP201 | CP203 | CP211 | CP215 | CP217

CCCCCC(N)=O
inactive: C2A | CP185 | CP191 | CP192 | CP194 | CP201 | CP203 | CP211 | CP215 | CP217

COc1ccc(O)cc1
inactive: C2A | CP185 | CP191 | CP192 | CP194 | CP201 | CP203 | CP211 | CP215 | CP217

O=C(O)c1ccccc1OP(=O)(O)O
inactive: C2A | CP185 | CP191 | CP192 | CP194 | CP201 | CP203 | CP211 | CP215 | CP217

CCCCCCCCCCC(CO)CCCCCCCC (stereo not given)
inactive: C2A | CP185 | CP191 | CP192 | CP194 | CP201 | CP203 | CP211 | CP215 | CP217

O=C(O)Cc1ccc(CCNS(=O)(=O)c2ccc(Cl)cc2)cc1
inactive: C2A | CP185 | CP191 | CP192 | CP194 | CP201 | CP203 | CP211 | CP215 | CP217

COc1ccc(NS(=O)(=O)c2ccc(N)cc2)nn1
inactive: C2A | CP185 | CP191 | CP192 | CP194 | CP201 | CP203 | CP211 | CP215 | CP217

CC(=O)Oc1cccc(C)c1
inactive: C2A | CP185 | CP191 | CP192 | CP194 | CP201 | CP203 | CP211 | CP215 | CP217

CC(C)CCCC(C)CCCC(C)CCCCC(C)CCCC(C)CCCC(C)C (stereo not given)
inactive: C2A | CP185 | CP191 | CP192 | CP194 | CP201 | CP203 | CP211 | CP215 | CP217

O=C(O)CCC(=O)O
inactive: C2A | CP185 | CP191 | CP192 | CP194 | CP201 | CP203 | CP211 | CP215 | CP217

O=C(O)c1ccccc1C(=O)Nc1ccc(S(=O)(=O)Nc2nccs2)cc1
inactive: C2A | CP185 | CP191 | CP192 | CP194 | CP201 | CP203 | CP211 | CP215 | CP217

CCOC(=O)c1cccnc1
inactive: C2A | CP185 | CP191 | CP192 | CP194 | CP201 | CP203 | CP211 | CP215 | CP217

CNc1c2c(nn1C)CCCC2
inactive: C2A | CP185 | CP191 | CP192 | CP194 | CP201 | CP203 | CP211 | CP215 | CP217

NS(=O)(=O)c1cc(-c2nn[nH]n2)c(NCc2cccs2)cc1Cl
inactive: C2A | CP185 | CP191 | CP192 | CP194 | CP201 | CP203 | CP211 | CP215 | CP217

Cc1ccc(S(=O)(=O)NC(=O)NC2CCCCCCC2)cc1
inactive: C2A | CP185 | CP191 | CP192 | CP194 | CP201 | CP203 | CP211 | CP215 | CP217

CCOc1cc(NC(C)=O)ccc1C(=O)OC
inactive: C2A | CP185 | CP191 | CP192 | CP194 | CP201 | CP203 | CP211 | CP215 | CP217

CC(=O)Nc1ccc(C(=O)O)cc1
inactive: C2A | CP185 | CP191 | CP192 | CP194 | CP201 | CP203 | CP211 | CP215 | CP217

Cc1cccc(Nc2ccccc2C(=O)O)c1C
inactive: C2A | CP185 | CP191 | CP192 | CP194 | CP201 | CP203 | CP211 | CP215 | CP217

C=CCSCC1Nc2cc(Cl)c(S(N)(=O)=O)cc2S(=O)(=O)N1 (stereo not given)
inactive: C2A | CP185 | CP191 | CP192 | CP194 | CP201 | CP203 | CP211 | CP215 | CP217

CC(=O)NS(=O)(=O)c1ccc(N)cc1
inactive: C2A | CP185 | CP191 | CP192 | CP194 | CP201 | CP203 | CP211 | CP215 | CP217

O=c1[nH]c2cc(C(F)(F)F)c(N3CCOCC3)cc2n(CP(=O)(O)O)c1=O
inactive: C2A | CP185 | CP191 | CP192 | CP194 | CP201 | CP203 | CP211 | CP215 | CP217

CCOC(N)=O
inactive: C2A | CP185 | CP191 | CP192 | CP194 | CP201 | CP203 | CP211 | CP215 | CP217

CN1CCN(C(=O)C2CCCCC2)CC1
inactive: C2A | CP185 | CP191 | CP192 | CP194 | CP201 | CP203 | CP211 | CP215 | CP217
